# In PubChem BioAssay:
# Values joined by “and” are separate entries in the source; they are usually repeats but may differ in a detail not shown here. Equal values may be shown once. Active and inactive are the calls of the source. Unless noted, no stated cut-off is given here; in the data, active means inhibition above about 80%; inactive means the rest.
# Experiments:
# [1] = growth inhibition, single agent or in combination, cell-based, chromothripsis tumors, cisplatin or BGB combos (AID 1671449); conditions: LFS_MB_P medulloblastoma cells;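 further: cells exposed for 96 hours; 0% = vehicle DMSO and 100% = killing by high DMSO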
# [2] = growth inhibition, single agent and combos, cell-based, chromothripsis tumors, cisplatin or BGB combos (AID 1671450); conditions: HDN33 neuroblastoma cells, stronger effect = higher value;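 further: cells exposed to compound for four days; 0% = vehicle DMSO and 100% = cell killing by high DMSO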
# [3] = growth inhibition, single agents and combos, ICB984, cell-based, cisplatin or BGB combos, synergistic combos for chromothripsis tumors (AID 1671451; call rule not given here;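 further: cells exposed for 96 hours before readout; 0% = vehicle DMSO and 100% = killing by high DMSO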); conditions: ICB984 medulloblastoma cells, drug combinations, stronger effect = higher value
# [4] = growth inhibition, single agents and combos, LFS_MB_1R, cell-based, cisplatin or BGB combos, synergistic combos for chromothripsis tumors (AID 1671452); conditions: LFS_MB_1R medulloblastoma cells, stronger effect = higher value;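 further: cells exposed for 96 hours before readout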
# [5] = growth inhibition, single agents and combos, HTB85, cell-based, BGB or cisplatin IC20 combos, synergistic combos for chromothripsis tumors (AID 1671453); conditions: HTB85 osteosarcoma cells, drug combinations, stronger effect = higher value;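 further: cells exposed for 96 hours before readout; 0% = vehicle DMSO and 100% = high DMSO killing control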
# [6] = growth inhibition, single agents and combos, CRL2098, cell-based, BGB or cisplatin IC20 combos, synergistic combos for chromothripsis tumors (AID 1671454); conditions: CRL2098 osteosarcoma cells, drug combinations, stronger effect = higher value;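 further: cells exposed for 96 h before readout; 0% = vehicle DMSO and 100% = killing by high DMSO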
# [7] = growth inhibition, single agents and combos, HD-MB03, cell-based, BGB or cisplatin IC20 combos, synergistic combos for chromothripsis tumors (AID 1671455; in the data active means inhibition above about 83%;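 further: 0% = vehicle DMSO and 100% = high DMSO as cytotoxic control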); conditions: HD-MB03 medulloblastoma cells, stronger effect = higher value
# [8] = growth inhibition, single agents and combos, UWB1.289, cell-based, BGB or cisplatin combos, synergistic combos for chromothripsis tumors (AID 1671456); conditions: UWB1.289 ovarian carcinoma cells, stronger effect = higher value;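 further: cells exposed to compound for four days; 0% = vehicle DMSO and 100% = killing by high DMSO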
# [9] = growth inhibition, single agents and combos, LFS_MB_2R, cell-based, cisplatin combos, synergistic combos for chromothripsis tumors (AID 1671457); conditions: LFS_MB_2R medulloblastoma cells, stronger effect = higher value;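 further: cells exposed to compound for four days before readout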
# [10] = growth inhibition, MDA-MB-436, cell-based, BGB or cisplatin combos, synergistic combos for chromothripsis tumors (AID 1671458; call rule not given here;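 further: cells exposed for 96 hours; 0% = vehicle DMSO and 100% = killing by high DMSO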); conditions: MDA-MB-436 breast carcinoma growth inhibition, drug combinations, stronger effect = higher value
# [11] = UWB1.289_BRCA1 ovarian cancer growth, cell-based, BGB or cisplatin combinations (AID 1671459); conditions: UWB1.289 BRCA1 ovarian carcinoma, drug combinations, stronger effect = higher value
# [12] = drug combination toxicity in non-malignant astrocytes – cell-based, BGB or cisplatin IC20 combos, cytotoxicity control for chromothriptic childhood tumor combination screen (AID 1671460); conditions: Human astrocytes, viability inhibition, drug combinations, at 0.5 µM, stronger effect = higher value;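 further: cells exposed to compounds for 96 hours before viability readout; 0% = vehicle and 100% = killing control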
# [13] = BT084 cell growth, single and combined drugs, ICGC_MB145, cisplatin and BGB IC40 combos (AID 1671461); conditions: BT084 medulloblastoma cells, drug combinations, stronger effect = higher value;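 further: cells exposed to drugs for 96 hours; 0% = vehicle DMSO and 100% = high DMSO full killing control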
# [14] = RCMB18 cell growth, single agent and combined, cisplatin and BGB IC40 combos (AID 1671462); conditions: RCMB18 medulloblastoma cells, stronger effect = higher value;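 further: cells exposed to compound for four days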
# [15] = CRL1545 cell growth, single agent and combined, cisplatin and BGB IC20 combos (AID 1671464); conditions: CRL1545 osteosarcoma cells, stronger effect = higher value;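 further: cells exposed to compound for 96 hours before readout; 0% = vehicle DMSO and 100% = high DMSO killing control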
# [16] = measured here: combination with BGB IC40, at 0.05 µM
# [17] = measured here: with BGB IC20 combination, at 0.5 µM
# [18] = measured here: with cisplatin IC20 combination, at 0.5 µM
# [19] = measured here: combination with cisplatin, at 0.5 µM
# [20] = measured here: combination with cisplatin, at 5 µM
smiles,measurement,setting,value
CN(C)CCNC(=O)c1cccn2c(=O)c3cc4ccccc4cc3nc12,inhibition,"[1]; at 0.5 µM, stronger effect = higher value",-18% (inactive) and -22.8% (inactive)
same,inhibition,"[1]; measured here: combination with BGB IC20, at 0.005 µM",-22.4% and -7.9%
same,inhibition,"[1]; measured here: combination with BGB IC40, at 0.005 µM",-33.3% and -28%
same,inhibition,[1]; [16],-30.9% and 0.948%
same,inhibition,"[1]; measured here: combination with cisplatin, at 0.5 µM, stronger effect = higher value",-27.4% and -25.4%
same,inhibition,"[1]; measured here: combination with cisplatin, at 5 µM, stronger effect = higher value",25.9% and 73.9%
same,inhibition,"[2]; BGB combo, at 5 µM",58.1% and 71.8%
same,inhibition,[2]; at 0.5 µM,4.02% (inactive) and 16.5% (inactive)
same,inhibition,"[2]; cisplatin combo, at 5 µM",63.6% and 83.1%
same,inhibition,[2]; [17],-3.52% and 15.5%
same,inhibition,[2]; [18],5.98% and 5.66%
same,inhibition,"[2]; single agent, at 5 µM",67.9% and 86.2%
same,inhibition,"[3]; BGB IC20 combo, at 0.005 µM",-2.65% and -7.73%
same,inhibition,"[3]; BGB IC40 combo, at 0.005 µM",-19% and -46.8%
same,inhibition,"[3]; BGB IC40 combo, at 0.05 µM",29.2% and 25.5%
same,inhibition,[3]; at 0.5 µM,-22.7% (inactive) and -19.3% (inactive)
same,inhibition,"[3]; cisplatin combo, at 0.05 µM",25.8% and 22.5%
same,inhibition,"[3]; cisplatin combo, at 0.5 µM",-35.6% and -11.2%
same,inhibition,"[3]; cisplatin combo, at 5 µM",-26.2% and -47.1%
same,inhibition,"[3]; measured here: 5 uM single agent, at 5 µM",-15.3% and -26.1%
same,inhibition,[4]; at 0.5 µM,-22.6% (inactive) and -0.28% (inactive)
same,inhibition,[4]; [16],-22.9% and -35.5%
same,inhibition,[4]; [19],-29.9% and 26.6%
same,inhibition,[4]; [20],66.5% and 90.2%
same,inhibition,[5]; at 0.5 µM,-6.94% (inactive) and -9.64% (inactive)
same,inhibition,"[5]; measured here: with BGB IC20, at 0.5 µM",10% and -19.8%
same,inhibition,"[5]; measured here: with BGB IC20, at 5 µM",24.9% and 50.6%
same,inhibition,"[5]; measured here: with cisplatin IC20, at 0.5 µM",-22.5% and -20.8%
same,inhibition,"[5]; measured here: with cisplatin IC20, at 5 µM",24% and 36.1%
same,inhibition,"[5]; single agent, at 5 µM",45.2% and 66.6%
same,inhibition,[6]; at 0.5 µM,2.28% (inactive) and -30.7% (inactive)
same,inhibition,"[6]; measured here: combination with BGB at IC20, at 0.5 µM",-26.7% and 2.29%
same,inhibition,"[6]; measured here: combination with cisplatin at IC20, at 0.5 µM",7.69% and -23.9%
same,inhibition,[7]; at 0.5 µM,0.57% (inactive) and 18.1% (inactive)
same,inhibition,"[7]; measured here: combo with BGB at IC20, at 0.5 µM",5% and 20.5%
same,inhibition,"[7]; measured here: combo with cisplatin at IC20, at 0.5 µM",-3.84% and 18.8%
same,inhibition,[8]; at 0.5 µM,10.9% (inactive) and 15.8% (inactive)
same,inhibition,"[8]; measured here: inhibition with BGB combination, at 0.05 µM",-15.6% and -22%
same,inhibition,"[8]; measured here: inhibition with cisplatin combination, at 0.05 µM",-3.25% and -14.4%
same,inhibition,[9]; at 0.5 µM,-28.9% (inactive) and -23.7% (inactive)
same,inhibition,[9]; [19],-34.7% and -23.8%
same,inhibition,[9]; [20],-8.3% and 23.4%
same,inhibition,[10]; at 0.5 µM,-19.8% (inactive) and -0.82% (inactive)
same,inhibition,"[10]; measured here: BGB combination, at 0.5 µM",-29.6% and -21.4%
same,inhibition,"[10]; measured here: BGB combination, at 5 µM",5.41% and 28.4%
same,inhibition,"[10]; measured here: cisplatin combination, at 0.5 µM",-39.6% and -3.6%
same,inhibition,"[10]; measured here: cisplatin combination, at 5 µM",-6.72% and 54.3%
same,inhibition,"[11]; BGB combination, concentration series, at 5 µM",35.7% and 58.1%
same,inhibition,[11]; at 0.5 µM,9.64% (inactive) and 20.1% (inactive)
same,inhibition,"[11]; cisplatin combination, concentration series, at 5 µM",60% and 77.2%
same,inhibition,[12],16.8% (inactive) and 32.4% (inactive)
same,inhibition,[12]; measured here: combo with BGB IC20,18.7% and 31.3%
same,inhibition,[12]; measured here: combo with cisplatin IC20,0.257% and 17.6%
same,inhibition,[13]; at 0.5 µM,-10% (inactive) and -13.6% (inactive)
same,inhibition,"[13]; cisplatin combination, at 0.5 µM",-8.31% and -7.28%
same,inhibition,"[13]; cisplatin combination, at 5 µM",-110% and 45.2%
same,inhibition,"[13]; measured here: BGB IC40 combination 0.05 uM, at 0.05 µM",-36.7% and -32.1%
same,inhibition,"[13]; single agent, at 5 µM",-53.7% and -33.8%
same,inhibition,[14]; at 0.5 µM,-4.43% (inactive) and -8.03% (inactive)
same,inhibition,"[14]; cisplatin combo, at 5 µM",24.5% and 56.4%
same,inhibition,"[14]; measured here: BGB IC40 combination, at 0.05 µM",-9.99% and -6.24%
same,inhibition,[14]; [19],-30.6% and 30.2%
same,inhibition,"[14]; single agent, at 5 µM",-2.75% and -32%
same,inhibition,[15]; at 0.5 µM,6.65% (inactive) and -6.99% (inactive)
same,inhibition,[15]; [17],19.7% and -21.2%
same,inhibition,[15]; [18],-1.47% and 0.101%
same,inhibition,"[15]; single agent, at 0.05 µM",-9.51% and -11.2%
same,inhibition,"[15]; single agent, at 5 µM",37.2% and 93.5%
